Source: PubChem
KinaseGlo FLuc = Kinase-Glo luciferase inhibition (counter-screen); hit rate 0.28% among 200,000; Kinase-Glo luciferase, ATP luminescence, 8 min; AID 1379; Potency, µM (top dose mostly 38.3 µM), inactives show top-dose activity change, negative = inhibition, most hits filed as inhibitors; Q27757; also: % is scaled to controls: 0 for no effect and ±100 for the full control effect; nearly all actives have a fitted effect of over 60% in size
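Luminescence was the read-out, taken after 8-minute incubation at ambient temperature. Luciferase turned over luciferin with 10 uM ATP in imidazole pH 7.2 buffer containing KCl, MgCl2, Tween 20 and BSA.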
NPC1 prom act = activates the NPC1 promoter | Huh7 NPC1 promoter luciferase reporter, 24 h | Potency, µM (highest dose often 9.22 µM), without a hit: top-dose activation, actives largely listed as activators | hit rate 2.4% among 320,000 | AID 485313; also: % of control where 0% means no effect; nearly all actives have a fitted effect of over 60% in size
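Readout is luciferase luminescence, reflecting NPC1 promoter activation in stably transfected Huh7 cells after 24 h compound exposure at 37 °C in reduced-serum medium with 10% FBS.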
Rab9 promoter act = Rab9 promoter activation. Potency, µM (doses to about 9.22 µM), for the others: at the highest dose activation, negative = inhibition, most hits filed as activators. hit rate 2.8% among 320,000. Huh7 Rab9 promoter-luciferase reporter, luminescence, 24 h; also: % of control where 0% means no effect; nearly all actives have a fitted effect of over 60% in size
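Measured in stably transfected Huh7 cells bearing a Rab9 promoter–luciferase construct: 24 h compound treatment at 37 °C, followed by luminescence detection.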
FLuc counter = firefly luciferase modulation, counter-screen for miR-21 project; P08659; purified FLuc, Km substrates, luminescence inhibition; Potency, µM (titrated, usually from 57.5 µM), for inactives: at the highest dose activity change, negative = inhibition, usual class: inhibitors; hit rate 6.9% among 360,000; AID 588342;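 also: plate controls were vehicle for no effect and reference inhibitor for full effect; nearly all actives have a fitted effect of over 55% in size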
Target sequence (P08659 whole entry, looked up): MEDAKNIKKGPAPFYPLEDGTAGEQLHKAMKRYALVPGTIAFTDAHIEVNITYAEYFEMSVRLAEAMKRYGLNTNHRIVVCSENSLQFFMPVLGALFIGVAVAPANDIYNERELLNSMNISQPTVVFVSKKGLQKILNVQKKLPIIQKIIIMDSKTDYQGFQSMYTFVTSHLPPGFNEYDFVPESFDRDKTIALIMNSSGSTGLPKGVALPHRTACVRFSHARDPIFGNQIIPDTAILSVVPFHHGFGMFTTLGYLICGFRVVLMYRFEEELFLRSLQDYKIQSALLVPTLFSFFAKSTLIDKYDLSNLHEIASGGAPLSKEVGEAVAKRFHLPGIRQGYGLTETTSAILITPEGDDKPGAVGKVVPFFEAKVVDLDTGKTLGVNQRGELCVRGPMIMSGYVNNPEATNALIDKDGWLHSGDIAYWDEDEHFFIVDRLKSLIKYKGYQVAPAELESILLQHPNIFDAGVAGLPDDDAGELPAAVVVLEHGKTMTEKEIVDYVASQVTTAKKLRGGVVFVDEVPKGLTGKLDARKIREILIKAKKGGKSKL
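Biochemical qHTS of compounds, final roughly 60 µM downward over six points, against 10 nM purified firefly luciferase using Km concentrations of substrates (10 uM D-luciferin, 10 uM ATP) in Tris acetate pH 7.5 buffer; luminescence output.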
ELG1 genotoxic = genotoxicity induction in ELG1-luciferase HEK293T cells; HEK293T ELG1-luciferase reporter, luminescence, 16 h; AID 504466; hit rate 1.3% among 330,000; Potency, µM (series often up to 46 µM), inactives show at the top dose activity change, positive = activation, actives largely listed as activators; also: % of control where 0% means no effect; nearly all actives have a fitted effect of over 60% in size
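Cells (2,000/well) expressing the ELG1-luciferase fusion are dosed by pin tool and kept 16 hr at 37 °C, 5% CO2. Signal comes from ONE-Glo luciferase reagent after 30 min at room temperature.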
SMN2 splice enh = SMN2 splice variant enhancement | HEK293 SMN2-luciferase splicing reporter, luminescence, 30-36 h | Potency, µM (top dose mostly 46.1 µM), for inactives: at the top dose activity change, positive = activation, most hits filed as activators | hit rate 2.8% among 210,000; also: % of control where 0% means no effect; nearly all actives have a fitted effect of over 55% in size
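qHTS luciferase splicing reporter: luminescence rises when SMN2 exon 7 is included in transfected HEK293 cells. Compound exposure lasted 30-36 h at 37C, with 4.5 mM final sodium butyrate as control, followed by a ONE-Glo read.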
The depositor's hits bear a star; ? = inconclusive; . = no result shown; [ ] = dose if it differs, or a comment. An excerpt weighted towards active compounds, which were near 7.5% of everything screened. Calls follow the shape of the dose curve; as a rule, active = well fitted curve in the direction sought with a large enough effect; inconclusive = small, poorly fitted or top-dose-only effect, or another doubt; inactive = no such curve, though single readings can be large; an effect the other way counts as inactive or inconclusive. Potency is read from the fitted curve at half-maximal effect.

SMILES	KinaseGlo FLuc	NPC1 prom act	Rab9 promoter act	FLuc counter	ELG1 genotoxic	SMN2 splice enh
COc1ccc(-c2cc3c(=O)n(CC(=O)NCCCc4ccccc4)ncn3n2)cc1	.	2.82µM*	3.98µM*	?	?	.
Cc1ccc(OCCn2c(=O)n(C)c3ccccc32)cc1	-6.4%	3.16µM*	2.82µM*	10.7µM*	?	.
CCCc1nnc(NC(=O)c2cc(=O)c3cc(C)c(C)cc3o2)s1	.	.	.	12µM*	.	-3.1%
Cc1ccc(C(=O)C(C)OC(=O)c2ccccc2[N+](=O)[O-])cc1 (stereo unspecified)	1.1%	0.891µM*	1.58µM*	1.07µM*	7.31µM*	12.6µM*
CC(=O)O[C@@H](C)C[N+](C)(C)C	-2.5%[17.1 µM]	.	.	.	.	-1.2%[20.6 µM]
O=C(Cc1ccccc1)Nc1sc2c(c1C(=O)Nc1ccc(Br)cc1)CCCC2	.	.	.	5.0%	.	-7.5%
Cc1cccc(N=C/C(C(=O)C(F)(F)F)=C(\O)c2ccco2)c1	-5.9%	-3.9%	0.2%	10.3%	1.4%	6.1%
Cc1ccccc1OCC(=O)Nc1sc2c(c1C(=O)OC(C)C)CCCC2	.	.	.	2.9%	.	8.5%
C=CCn1cc(/C=N\NC(=O)c2cc3c(ccc4ccccc43)o2)c2ccccc21	4.7%	-0.6%	3.9%	?	-6.4%	3.0%
Cc1cc(C)c2c(N)c(C(=O)Nc3ccc(F)cc3)sc2n1	.	0.708µM*	0.501µM*	1.51µM*	?	.
COc1cccc(NC(=S)N/N=C2/CCCCc3ccccc32)c1	2.2%	10.4%	24.1%	13.5µM*	14.2%	28.2µM*
O=C1c2cccc3cccc(c23)C(=O)N1OS(=O)(=O)c1ccccc1	-2.2%	1.4%	-3.3%	19µM*	11.5%	4.3%
Nc1[nH]n2c(=O)cc(-c3ccccc3)nc2c1N=Nc1ccc(S(N)(=O)=O)cc1	-3.9%	-3.3%	-15.3%	9.53µM*	-0.3%	.
CCCOc1ccccc1/C=C(\C#N)C(=O)Nc1cccnc1	.	8.3%	28.0%	19µM*	?	.
O=C(NCC1CCCO1)c1ccc(COc2ccc(Cl)cc2)cc1 (stereo unspecified)	-0.6%	-1.1%	-2.9%	-11.1%	-5.2%	-46.1%
CC(C)c1ccc(N(CC(=O)N2CCN(Cc3ccccc3)CC2)S(C)(=O)=O)cc1	.	3.1%	-0.3%	-0.5%	-2.0%	.
Nc1ccccc1-c1nnc(-c2ccc(-c3ccccc3)cc2)o1	-20.6%	3.98µM*	3.16µM*	3.01µM*	2.59µM*	?
O=C(NCc1ccccc1)c1ccc2c(=O)n3c(nc2c1)CCCCC3	.	-1.2%	6.4%	-1.2%	3.0%	.
S=C(NCCc1ccccc1)NN=C1CCCCCC1	-2.2%	?	?	16.9µM*	?	12.6µM*
Cc1noc(C)c1NC(=O)Nc1ccc2c(c1)C(=O)N([C@H](C)CO)C[C@H](C)[C@@H](CN(C)S(=O)(=O)c1ccccc1)O2	.	.	.	.	-1.0%	.
Cn1cc(/C=C2\SC(=O)N(c3ccccc3)C2=O)c2ccccc21	-1.0%	3.55µM*	3.98µM*	-7.0%	?	?
Cc1cnc(NC(=O)c2cc3ccccc3o2)s1	-11.1%	1.41µM*	?	0.536µM*	?	2.24µM*
CC(=O)c1ccc(NC(=O)C(C)Nc2ccc(Cl)cc2)cc1 (stereo unspecified)	0.7%	-3.5%	-4.1%	-1.4%	-0.9%	-1.3%
COc1cccc(CNC(=O)CSc2nc(=O)[nH]c3c2CCCC3)c1	.	.	.	-3.3%	.	.
CC(=O)Nc1cccc(NC(=O)c2ccc(C(=O)Nc3cccc(NC(C)=O)c3)nc2)c1	-10.5%	14.9%	17.3%	3.79µM*	11.2%	15.9%
SMILES	KinaseGlo FLuc	NPC1 prom act	Rab9 promoter act	FLuc counter	ELG1 genotoxic	SMN2 splice enh
Clc1ccc(OCCCn2ccnc2)c(Br)c1	0.1%	-5.2%	-7.3%	19µM*	0.0%	-11.0%
Cc1ncc(CO)c(/C=N/NC(=O)c2ccc(O)cc2)c1O	3.3%	-4.0%	-0.6%	?	0.4%	?
O=C(Nc1nccs1)C(=O)c1c[nH]c2ccccc12	-6.5%	?	3.16µM*	7.57µM*	8.2µM*	?
CC(=O)Nc1ccc(-c2csc(Nc3ncccn3)n2)cc1	-0.6%	0.562µM*	0.562µM*	?	9.2µM*	5.01µM*
COC(=O)c1cccc(NC(=O)/C=C/c2ccc([N+](=O)[O-])cc2)c1	-2.1%	8.0%	1.7%	2.39µM*	-3.8%	-10.1%
O=c1oc2ccccc2nc1/C=C(O)/C=C\c1ccccc1	-1.1%	9.9%	0.1%	-16.7%	-6.0%	5.0%
COc1cc(C(=O)NCC2CCCCC2)ccc1OCc1c(C)noc1C	.	-3.1%	-6.2%	-1.3%	7.7%	.
CCCCOc1cccc(C(=O)Nc2ccc(S(=O)(=O)Nc3cc(C)on3)cc2)c1	.	-7.2%	-1.2%	19µM*	4.1%	.
COC(=O)CC1Oc2ccccc2-n2cc(-c3ccc(F)cc3)nc21 (stereo unspecified)	.	.	.	-1.7%	.	-18.1%
COc1ccc(S(=O)(=O)N2CCc3ccccc32)cc1C(=O)N1CCOCC1	.	1.1%	-2.0%	-0.4%	0.6%	.
COc1cc(NC(=O)CN2C(=O)C(=O)N(CC(C)C)C2=O)cc(OC)c1	.	-2.3%	-0.1%	2.6%	1.4%	.
O=C(/C=C/c1c(Cl)cccc1Cl)NCc1ccco1	6.0%	-2.7%	?	-0.1%	8.4%	7.8%
COc1ccccc1NC(=O)Nc1nnc(-c2ccco2)s1	-3.1%	-2.6%	3.3%	-0.9%	4.0%	1.0%
COc1cc(-c2nnc(-c3ccco3)o2)ccc1OCc1ccccc1	4.0%	17.2%	16.7%	15.1µM*	10.8%	?
CC(OC(=O)/C=C/c1ccc2ccccc2n1)C(=O)NCc1ccccc1 (stereo unspecified)	.	-6.4%	-2.9%	9.53µM*	-2.8%	.
